Screens deposited in PubChem by National Center for Advancing Translational Sciences (NCATS).
An excerpt weighted towards active compounds, which were near 10% of everything screened.
IMPase inh – qHTS Assay for Identifying the Cell-Membrane Permeable IMPase Inhibitors. Inositol monophosphatase 1 (Rattus norvegicus), P97697. CHO-M1 cells, IP1 accumulation, HTRF TR-FRET ratio. inhibition (IP1 accumulation), % at 46.1 µM. 120,000 tested, under 10 active. AID 901, 2007; active = well fitted curve in the direction sought with a large enough effect in the signal ratio, not every such curve was filed as active; inconclusive = small, poorly fitted or top-dose-only effect, or a change in a side signal; inactive = no such curve, though single readings can be large or run the other way; the % refers to the signal ratio;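 also: cells stimulated with carbachol in lithium chloride buffer; higher means more IMPase inhibition seen as more IP1 and lower FRET ratio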
Target sequence (P97697 whole entry, looked up): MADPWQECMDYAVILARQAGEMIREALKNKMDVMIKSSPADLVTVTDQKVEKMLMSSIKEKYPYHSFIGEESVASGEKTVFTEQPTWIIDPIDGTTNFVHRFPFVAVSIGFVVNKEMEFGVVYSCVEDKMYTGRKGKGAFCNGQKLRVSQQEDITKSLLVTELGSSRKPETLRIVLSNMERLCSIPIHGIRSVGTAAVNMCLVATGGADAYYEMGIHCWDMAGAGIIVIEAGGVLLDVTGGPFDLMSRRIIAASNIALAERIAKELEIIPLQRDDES
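Elevated IP1 in lysates lowers TR-FRET signal (665/620 ratio and 620 channel reported). Cells were CHO-M1, given carbachol (50 uM as added) plus 50mM LiCl, pH 7.4, 30 min, 37C; compounds titrated up to 46 uM; AC50 by Hill equation.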
HPGD inh – qHTS Assay for Inhibitors of HPGD (15-Hydroxyprostaglandin Dehydrogenase). Potency, µM, actives largely listed as inhibitors. hit rate 4.3% among 150,000. 15-hydroxyprostaglandin dehydrogenase [NAD(+)] (Homo sapiens), P15428. purified HPGD, NADH fluorescence kinetic, PGE2 substrate
Target sequence (P15428 whole entry, looked up): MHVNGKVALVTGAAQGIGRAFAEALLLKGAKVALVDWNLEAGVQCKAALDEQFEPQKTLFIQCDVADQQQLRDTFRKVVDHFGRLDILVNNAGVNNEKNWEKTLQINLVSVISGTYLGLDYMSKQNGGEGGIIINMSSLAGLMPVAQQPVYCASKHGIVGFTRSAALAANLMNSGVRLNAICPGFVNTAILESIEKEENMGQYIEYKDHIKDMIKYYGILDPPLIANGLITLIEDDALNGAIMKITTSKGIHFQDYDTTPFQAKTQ
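20 nM HPGD preincubated 15 min at room temperature with compound in 50 mM Tris-HCl pH 8, 0.01% Tween 20. Started with 1 mM NAD+ and 30 uM prostaglandin E2; NADH fluorescence (360/450 nm) read 5 times over 30-s intervals, last minus first.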
ALDH1A1 block – qHTS Assay for Inhibitors of Aldehyde Dehydrogenase 1 (ALDH1A1); Purified ALDH1A1, NADH fluorescence, propionaldehyde substrate; Potency, µM (doses to about 75.3 µM), most hits filed as inhibitors; hit rate 7.3% among 220,000; AID 1030, 2008
LMNA splice mod – qHTS Assay for Modulators of Lamin A Splicing | HeLa LMNA splicing GFP/RFP minigene ratio, 48 h | Potency, µM (series often up to 46.1 µM), most hits filed as inhibitors | hit rate 0.01% among 200,000 | AID 1487, 2009; active = well fitted inhibition curve with a large enough effect in the signal ratio, with a control signal flat, not every such curve was filed as active; inconclusive = small, poorly fitted or top-dose-only effect, or effect the other way, or a change in a side signal; the % refers to the signal ratio
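S3 HeLa stable clones carrying a lamin A-EGFP splicing minigene plus DsRed2 were seeded at 600 cells/well in Opti-MEM with 2% FBS, pin-dosed and incubated 48 h at 37°C. Acumen cytometry (488 nm) gave the GFP/RFP total-intensity ratio.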
PNC inhibitor – High Content Assay for Compounds that inhibit the Assembly of the Perinucleolar Compartment. activity change (PNC), negative = inhibition, % at 10 µM. PC3M PTB-GFP, PNC prevalence imaging, 16 h; active compounds read low. hit rate 3.1% among 140,000. AID 2417, 2010;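 active = readout at or below -70, meaning at least 70% loss of cells showing the perinucleolar compartment, a nuclear body marking cancer cells; inconclusive = readout between -30 and a set limit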
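PC3M cells stably expressing PTB-GFP, 750–1000 cells/well, treated 16 h at 37 °C with compound (23 nl of library stock), in duplicate. After paraformaldehyde fixation and Hoechst stain, imaged at 20x; PNC prevalence scored by image analysis.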
Luc counter – Counterscreen for Luciferase (Kinase-Glo TM) Inhibition; Luciferin 4-monooxygenase (Photuris pensylvanica), Q27757; Kinase-Glo luciferase, ATP luminescence, 8 min; Potency, µM (series often up to 38.3 µM), usual class: inhibitors; hit rate 0.28% among 200,000; AID 1379, 2008; active = well fitted inhibition curve with a large enough effect; inconclusive = small, poorly fitted or top-dose-only effect; also: nearly all actives have a fitted effect of over 60% in size
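Luminescence was the read-out, taken after 8-minute incubation at ambient temperature. Luciferase turned over luciferin with 10 uM ATP in imidazole pH 7.2 buffer containing KCl, MgCl2, Tween 20 and BSA.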
Numbers stand for hits; . = inactive; ? = inconclusive; / = not tested or not shown; [ ] = dose if it differs, or a comment. Unless noted, calls follow the shape of the dose curve; as a rule, active = well fitted inhibition curve with a large enough effect (not every such curve was filed as active); inconclusive = small, poorly fitted or top-dose-only effect, or another doubt; inactive = no such curve, though single readings can be large or run the other way.

SMILES | IMPase inh | HPGD inh | ALDH1A1 block | LMNA splice mod | PNC inhibitor | Luc counter
CCOC(=O)N/N=C1/C[C@@H](O)[C@@H](O)[C@@H]2[C@@H]3C(=O)N(C(C)(C)C)C(=O)[C@H]3CC[C@@H]12 | / | / | .[13.5 µM] | / | / | /
CC(C)(C)c1ccc(C(=O)CC(Sc2ccc(Cl)cc2)C(=O)O)cc1 (stereo not given) | / | / | 2.51µM | ? | / | .
CCN(CC)C(=O)c1ccc(Nc2nnc(-c3ccc(C)c(S(=O)(=O)NC)c3)c3ccccc23)cc1 | . | / | / | / | / | /
NC(=O)c1ncc(C(F)(F)F)cc1Cl | / | / | . | . | / | .
N=C(c1ccc([N+](=O)[O-])cc1)N1CCCCC1 | / | / | . | / | / | .
Cc1cc(N2CCCC2)n2nc(C)nc2n1 | / | . | . | . | -84 | .
CCOC(=O)C1=C(CC)OC(N)=C(C#N)C1c1ccc(OC)c(OC)c1OC (stereo not given) | / | / | . | / | / | /
CC(=O)OC[C@@H]1O[C@H](CCON=C(C)C)C=C[C@@H]1OC(C)=O | / | / | .[13.5 µM] | / | / | /
Cc1cc(C)c(C(=O)Nc2ccccc2)c(SCC(=O)Nc2ccc(Br)cc2C)n1 | / | / | / | . | / | /
O=C(COC(=O)c1ccc([N+](=O)[O-])o1)Nc1cccc(S(=O)(=O)N2CCOCC2)c1 | . | . | 1µM | . | ? | .
COc1ccc(C(=O)CSc2ccc(-c3ccccc3)nn2)cc1 | . | ? | 7.9µM | ? | ? | .
CCOC(=O)c1c(NC(=S)NC)sc2c1CC(C)(C)SC2 | . | ? | 25µM | ? | ? | .
COCCn1c(=O)c(-c2ccc(F)cc2)nc2cnc(OC)nc21 | / | / | ? | . | / | /
O=C1C2[C@@H](c3ccccc3)N[C@@H](c3ccccc3)C1[C@H](c1ccccc1)N[C@H]2c1ccccc1 | / | . | .[13.5 µM] | / | / | .[7.66 µM]
C=CCSc1nnc(CSc2nc3sc4c(c3c(=O)[nH]2)CCCC4)n1-c1ccccc1 | . | . | ? | ? | . | .
Cc1c(Cl)cccc1NC(=O)CSc1nc(=O)n(Cc2cccnc2)c2c1CCC2 | / | / | / | . | / | /
N#Cc1cnc(Nc2nc3ccccc3o2)nc1-c1ccccc1 | . | . | ? | . | . | .
CCN(c1cccc(C)c1)S(=O)(=O)c1ccc(OC)c([N+](=O)[O-])c1 | / | / | 25µM | . | / | .
COc1cccc(/C=N/NC(=O)c2csc(-n3nc(C)cc3C(F)(F)F)n2)c1 | . | . | . | . | -90 | .
Cn1cccc1C(=O)OCC(=O)NC(=O)NC1CCCCC1 | / | / | . | . | / | .
CC(=O)NC(=S)Nc1ccc([N+](=O)[O-])cc1C | / | / | . | . | / | .
CC(C)=C1C2C=CC1C1C(=O)N(c3ccc4c(c3)OCO4)C(=O)C21 (stereo not given) | . | . | 3.5µM | . | . | .
Cc1cccc(N2CCN(C(=O)Cn3sc4nc(C)cc(C)c4c3=O)CC2C)c1 (stereo not given) | . | 3.16µM | 3.55µM | . | . | .
O=C(C1CCCO1)N1N=C(c2ccc(Br)cc2)CC1c1ccco1 (stereo not given) | / | . | . | ? | -89 | .
COc1ncc2nc(C)c(=O)n(CCC#N)c2n1 | / | . | . | / | / | .
SMILES | IMPase inh | HPGD inh | ALDH1A1 block | LMNA splice mod | PNC inhibitor | Luc counter
CC(=O)[C@@H]1[C@@H]2C(=O)N(c3ccc(F)c(Cl)c3)C(=O)[C@@H]2C2c3ccccc3C=CN21 (stereo not given in full) | . | 22µM | 25µM | . | . | .
O=[N+]([O-])c1ccc(NCCO)c(OCCO)c1 | / | . | . | / | / | /
CCOC(=O)c1c(NC(=O)c2ccccc2Cl)sc2c1CCCC2 | / | / | / | . | / | /
COc1ccc(CCNC(=O)C(=O)c2c[nH]c3ccccc23)cc1 | / | / | . | / | / | /
CCN(CC)Cc1nc2c(c(=O)[nH]1)C1(CCCCC1)Cc1ccccc1-2 | . | . | 25µM | . | ? | .
O=C(COC(=O)c1ccc(Cl)s1)c1cc2ccccc2o1 | . | 35.5µM | ? | . | ? | .
O=C(c1ccco1)N1CCN(C(c2ccccc2F)c2nnnn2Cc2cccs2)CC1 (stereo not given) | ? | . | 17.8µM | . | . | .
COc1cc(OC)c(C2=NOC(C(=O)N3CCCc4ccccc43)C2)cc1Cl (stereo not given) | . | ? | ? | . | . | .
O=C(NN=C1CCCC1)NC1CCCCC1 | / | . | . | . | -118 | .
c1ccc(-c2nnc3sc(-c4csc5c4CCCC5)nn23)cc1 | . | 11µM | 7.9µM | . | . | .
COc1ccc(-n2c(=O)c(C)nc3cnc(Oc4cccc(Cl)c4)nc32)cc1 | / | . | ? | / | / | .
CCn1cc(/C=N\NC(=O)c2ccc(Cl)cc2)cn1 | / | . | . | . | ? | .
CCOc1cc(C)c(C(C)C)cc1S(=O)(=O)N1CCOCC1 | . | . | 3.5µM | . | . | .
CCOC(=O)CSc1nnnn1-c1cccc2ccccc12 | . | 25.1µM | 1.78µM | . | . | .
COc1ccc(/C=N/NC(=O)c2ccc(CSc3nc(C)cc(C)n3)cc2)c(OC)c1OC | / | 35.5µM | ? | ? | . | .
Cc1cccc(C)c1OCc1nc2ccccc2c(=O)n1/N=C/c1ccc(OCC(=O)O)cc1 | / | . | 14.1µM | . | . | .
CC(C)Cn1[nH]c2c3c(ccc2c1=O)C(=O)c1ccccc1C3=O | ? | 2µM | ? | . | . | .
S=C1NC2=C(CCC/C2=C\c2ccc(Cl)cc2)C(c2ccc(Cl)cc2)N1 (stereo not given) | / | / | 13µM | / | / | /
Cc1cccc(N2CCN(c3nc4ccccc4n4cnnc34)CC2)c1C | . | ? | . | . | . | .
Cc1ccc(S(=O)(=O)N[C@H](CN)C(=O)O)cc1 | / | . | .[13.5 µM] | / | / | .[7.66 µM]
COC(=O)NC(/C(C(=O)OC)=C(\C)NCc1ccccc1)c1ccc2ccccc2c1 (stereo not given) | / | / | 3.5µM | / | / | /
O=C(NCc1ccccc1Cl)C1CCN(C(=O)N2CCOc3ccccc32)CC1 | / | / | / | . | / | /
Cc1ccc(O)c(C(=O)c2cnn(C(=O)COc3ccc(Cl)cc3)c2)c1 | / | . | 1.8µM | . | . | .
CCC/C=N/NC(=O)C1COc2ccccc2O1 (stereo not given) | / | / | ? | . | / | .
O=C(Nc1ccc2c(c1)OCO2)c1cc(-c2cccnc2)nc2ccccc12 | / | / | 7.9µM | . | / | .
COc1ccccc1NC(CC(=O)c1ccccc1)C(=O)OCC(=O)c1ccc(F)cc1 (stereo not given) | . | . | 13µM | . | . | .
COc1cccc(C2c3c(oc4ccc(Cl)cc4c3=O)C(=O)N2c2cc(C)on2)c1OC (stereo not given) | . | . | . | ? | -136.3 | .
O=C(O)CNC(=O)C1COc2ccccc2O1 (stereo not given) | . | . | . | . | . | .
CCOC(=O)c1c(N)sc2c1CCS(=O)(=O)C2 | . | 40µM | 28µM | . | . | .
